Assay results reported in PubChem BioAssay (EPA / NIEHS).
Active and inactive are the calls of the source. How the source made its calls: active means hit-call score of the fitted dose curve at least 0.9, where 1 is the maximum; inactive means score below 0.9.

What was measured:
[1] = read-out: Plasminogen activator inhibitor-1 (PAI1), SERPINE1 (gene 5054); test: BSK_hDFCGF_PAI1: BioMAP Diversity Plus: hDFCGF Assay for Plasminogen activator inhibitor-1 (PAI1) Biomarker Activity (AID 2283066); conditions: primary human foreskin fibroblasts; actives raise or lower the signal
In short: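 PAI-1 levels, determined by ELISA, served as the endpoint in human foreskin fibroblast cultures exposed to compound for 24 h, with DMSO as baseline.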

[2] = read-out: Intercellular Adhesion Molecule 1 (ICAM1), ICAM1 (gene 3383); test: BSK_KF3CT_ICAM1: BioMAP Diversity Plus: KF3CT Assay for Intercellular Adhesion Molecule 1 (ICAM1) Biomarker Activity (AID 2283067); conditions: primary human keratinocytes with fibroblasts; actives raise or lower the signal
In short: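 Human keratinocyte–foreskin fibroblast co-culture was treated for 24 h. Cell-surface ICAM-1 was quantified by ELISA, fitted bidirectionally relative to DMSO. Cytotoxicity was checked in parallel cultures by SRB total-protein staining.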

[3] = read-out: Interferon-gamma inducible Protein 10 (IP10), CXCL10 (gene 3627); test: BSK_KF3CT_IP10: BioMAP Diversity Plus: KF3CT Assay for Interferon-gamma inducible Protein 10 (IP10) Biomarker Activity (AID 2283068); conditions: primary human keratinocytes with fibroblasts; actives raise or lower the signal
In short: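 In a primary skin co-culture of keratinocytes and fibroblasts, IP-10 is quantified by ELISA at 24 h after dosing. SRB staining of parallel wells monitors overt toxicity. Curves are fitted both directions against DMSO.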

[4] = BSK_KF3CT_SRB: Viability Assessment in the BioMAP Diversity Plus: KF3CT Assay (AID 2283069); conditions: primary human keratinocytes with fibroblasts;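 further: total protein by sulforhodamine B staining as a cytotoxicity measure; fitted for both signal gain and loss against DMSO baseline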
In short: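 Human keratinocyte and foreskin fibroblast co-culture exposed to chemical for 24 h. Total protein measured in parallel cultures by 0.1% sulforhodamine B staining after 10% TCA fixation, read at 560 nm; bidirectional fit relative to DMSO.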

[5] = read-out: Interleukin-1 alpha (IL1a), IL1A (gene 3552); test: BSK_KF3CT_IL1a: BioMAP Diversity Plus: KF3CT Assay for Interleukin-1 alpha (IL1a) Biomarker Activity (AID 2283070); conditions: primary human keratinocytes with fibroblasts; actives raise or lower the signal
In short: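 Primary human keratinocyte plus foreskin fibroblast co-culture, dosed and measured at 24 h in 96-well plates. IL-1a level quantified by ELISA; bidirectional fit relative to DMSO.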

[6] = read-out: TIMP metallopeptidase inhibitor 2 (TIMP2), TIMP2 (gene 7077); test: BSK_KF3CT_TIMP2: BioMAP Diversity Plus: KF3CT Assay for TIMP metallopeptidase inhibitor 2 (TIMP2) Biomarker Activity (AID 2283071); conditions: primary human keratinocytes with fibroblasts; actives raise or lower the signal
In short: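 Keratinocyte–fibroblast co-culture, 24 h exposure; TIMP-2 ELISA, DMSO-normalised bidirectional fit. Parallel SRB (0.1%, TCA-fixed, 560 nm) total-protein staining gauges cytotoxicity.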

[7] = read-out: Transforming growth factor beta 1 (TGFb1), TGFB1 (gene 7040); test: BSK_KF3CT_TGFb1: BioMAP Diversity Plus: KF3CT Assay for Transforming growth factor beta 1 (TGFb1) Biomarker Activity (AID 2283072); conditions: primary human keratinocytes with fibroblasts; actives raise or lower the signal
In short: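 Signal changes in either direction, relative to DMSO, define activity here. TGF-b1 is read by ELISA from a human keratinocyte-fibroblast co-culture 24 h post-dose.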

[8] = read-out: C-C motif chemokine 2 (Homo sapiens) (UniProt P13500); test: BSK_KF3CT_MCP1: BioMAP Diversity Plus: KF3CT Assay for Monocyte Chemoattractant Protein 1 (MCP1/CCL2) Biomarker Activity (AID 2283073); conditions: primary human keratinocytes with fibroblasts; actives raise or lower the signal
In short: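 Human keratinocyte–foreskin fibroblast co-culture; MCP-1 measured by ELISA 24 h after dosing. Bidirectional fit vs DMSO; cytotoxicity tracked by SRB total protein in parallel cultures.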

[9] = read-out: Matrix Metallopeptidase 9 (MMP9), MMP9 (gene 4318); test: BSK_KF3CT_MMP9: BioMAP Diversity Plus: KF3CT Assay for Matrix Metallopeptidase 9 (MMP9) Biomarker Activity (AID 2283074); conditions: primary human keratinocytes with fibroblasts; actives raise or lower the signal;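 on AC50: MMP9 protein level quantified by ELISA in the co-culture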
In short: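 Human keratinocyte and foreskin fibroblast co-culture exposed to chemicals for 24 h; MMP9 biomarker measured by ELISA, bidirectional fitting relative to DMSO; cytotoxicity tracked by SRB total protein staining in parallel cultures.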

[10] = read-out: urokinase plasminogen activator (uPA), PLAU (gene 5328); test: BSK_KF3CT_uPA: BioMAP Diversity Plus: KF3CT Assay for urokinase plasminogen activator (uPA) Biomarker Activity (AID 2283075); conditions: primary human keratinocytes with fibroblasts; actives raise or lower the signal
In short: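 Primary human keratinocyte/foreskin fibroblast co-culture exposed to chemical; uPA measured by ELISA at 24 h. Bidirectional fit versus DMSO, with parallel SRB total-protein staining for cytotoxicity.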

[11] = read-out: CD40, CD40 (gene 958); test: BSK_LPS_CD40: BioMAP Diversity Plus: LPS Assay for CD40 Biomarker Activity (AID 2283076); conditions: primary human HUVEC with PBMC; actives raise or lower the signal
In short: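 HUVEC plus PBMC co-culture stimulated with LPS; CD40 quantified by ELISA 24 h after compound dosing. Fitting was bidirectional relative to DMSO. SRB staining of parallel cultures flagged overt cytotoxicity.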

[12] = read-out: E-selectin (Homo sapiens) (UniProt P16581); test: BSK_LPS_Eselectin: BioMAP Diversity Plus: LPS Assay for Eselectin Biomarker Activity (AID 2283077); conditions: primary human HUVEC with PBMC; actives raise or lower the signal
In short: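 Human umbilical vein endothelial cells co-cultured with PBMC under LPS stimulation; cell-surface E-selectin measured by ELISA 24 h after dosing. Change in either direction versus DMSO, with SRB total-protein staining in parallel cultures for cytotoxicity.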

[13] = read-out: Interleukin-8 (IL8), CXCL8 (gene 3576); test: BSK_LPS_IL8: BioMAP Diversity Plus: LPS Assay for Interleukin-8 (IL8) Biomarker Activity (AID 2283078); conditions: primary human HUVEC with PBMC; actives raise or lower the signal
In short: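 Human umbilical vein endothelial cells co-cultured with PBMC, LPS-stimulated, exposed to compound for 24 h. IL-8 quantified by ELISA; fitted in both directions against DMSO, with SRB total-protein staining of parallel cultures for cytotoxicity.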

[14] = BSK_LPS_SRB: Viability Assessment in the BioMAP Diversity Plus: LPS Assay (AID 2283079); conditions: primary human HUVEC with PBMC;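 further: total protein by sulforhodamine B absorbance as a cytotoxicity measure; measured one day after compound addition; fitted in both directions against DMSO so loss or gain of signal counts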
In short: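 Co-culture of human umbilical vein endothelial cells and PBMC, read 24 h after dosing. Total protein by 0.1% SRB staining after 10% TCA fixation, absorbance at 560 nm; bidirectional fit against DMSO.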

[15] = read-out: Interleukin-1 alpha (IL1a), IL1A (gene 3552); test: BSK_LPS_IL1a: BioMAP Diversity Plus: LPS Assay for Interleukin-1 alpha (IL1a) Biomarker Activity (AID 2283080); conditions: primary human HUVEC with PBMC; actives raise or lower the signal
In short: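 Human umbilical vein endothelial cells co-cultured with PBMC and stimulated with LPS; IL-1a measured by ELISA 24 h after dosing. Bidirectional fitting against DMSO; cytotoxicity checked by SRB staining in parallel cultures.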

[16] = read-out: Monocyte Chemoattractant Protein-1 (MCP1), CCL2 (gene 6347); test: BSK_LPS_MCP1: BioMAP Diversity Plus: LPS Assay for Monocyte Chemoattractant Protein-1 (MCP1) Biomarker Activity (AID 2283081); conditions: primary human HUVEC with PBMC; actives raise or lower the signal;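 on AC50: secreted MCP-1 protein quantified by ELISA in culture supernatant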
In short: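 Human umbilical vein endothelial cells co-cultured with PBMC, LPS-stimulated; secreted MCP-1 measured by ELISA 24 h after compound addition. Bidirectional curve fitting against DMSO baseline; SRB total-protein staining in parallel cultures for cytotoxicity.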

[17] = BSK_LPS_PGE2: BioMAP Diversity Plus: LPS Assay for Prostaglandin E2 (PGE2) Biomarker Activity (AID 2283082); conditions: primary human HUVEC with PBMC; actives raise or lower the signal;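 on AC50: secreted prostaglandin E2 measured by ELISA in LPS-stimulated co-culture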
In short: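 Endpoint derived from bidirectional curve fitting versus DMSO of ELISA-measured PGE2 in LPS-stimulated human primary vascular co-culture (HUVEC with PBMC) harvested at 24 h.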

[18] = read-out: Macrophage colony-stimulating factor (MCSF), CSF1 (gene 1435); test: BSK_LPS_MCSF: BioMAP Diversity Plus: LPS Assay for Macrophage colony-stimulating factor (MCSF) Biomarker Activity (AID 2283083); conditions: primary human HUVEC with PBMC; actives raise or lower the signal
In short: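 HUVEC–PBMC co-culture, M-CSF measured by ELISA 24 h after chemical dosing. Fitted in both directions relative to DMSO as negative control; overt cytotoxicity assessed by SRB total-protein staining in parallel cultures.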

[19] = read-out: Tissue Factor, F3 (gene 2152); test: BSK_LPS_TissueFactor: BioMAP Diversity Plus: LPS Assay for Tissue Factor Biomarker Activity (AID 2283084); conditions: primary human HUVEC with PBMC; actives raise or lower the signal
In short: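 Human umbilical vein endothelial cells co-cultured with PBMC were dosed with compound. Cell-surface CD142 was measured by ELISA 24 h later. Activity was fitted bidirectionally against DMSO, with SRB total-protein staining in parallel cultures for cytotoxicity.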

[20] = read-out: Tumor necrosis factor (Homo sapiens) (UniProt P01375); test: BSK_LPS_TNFa: BioMAP Diversity Plus: LPS Assay for Tumour Necrosis Factor alpha (TNFa) Biomarker Activity (AID 2283085); conditions: primary human HUVEC with PBMC; actives raise or lower the signal;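 on AC50: TNFa protein level quantified by ELISA in the co-culture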
In short: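 Primary human vascular co-culture of HUVEC and PBMC; TNFa ELISA 24 h after treatment, analysed as increase or decrease relative to DMSO control.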

Measured: AC50

Sequence of Tumor necrosis factor (Homo sapiens) (P01375 whole entry, looked up): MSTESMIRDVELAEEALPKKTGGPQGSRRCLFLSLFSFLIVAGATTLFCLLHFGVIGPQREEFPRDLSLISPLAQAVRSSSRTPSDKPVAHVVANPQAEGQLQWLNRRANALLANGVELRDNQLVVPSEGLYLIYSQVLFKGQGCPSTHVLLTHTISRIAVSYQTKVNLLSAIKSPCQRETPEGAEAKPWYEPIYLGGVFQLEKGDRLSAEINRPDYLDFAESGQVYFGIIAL
Sequence of E-selectin (Homo sapiens) (P16581 whole entry, looked up): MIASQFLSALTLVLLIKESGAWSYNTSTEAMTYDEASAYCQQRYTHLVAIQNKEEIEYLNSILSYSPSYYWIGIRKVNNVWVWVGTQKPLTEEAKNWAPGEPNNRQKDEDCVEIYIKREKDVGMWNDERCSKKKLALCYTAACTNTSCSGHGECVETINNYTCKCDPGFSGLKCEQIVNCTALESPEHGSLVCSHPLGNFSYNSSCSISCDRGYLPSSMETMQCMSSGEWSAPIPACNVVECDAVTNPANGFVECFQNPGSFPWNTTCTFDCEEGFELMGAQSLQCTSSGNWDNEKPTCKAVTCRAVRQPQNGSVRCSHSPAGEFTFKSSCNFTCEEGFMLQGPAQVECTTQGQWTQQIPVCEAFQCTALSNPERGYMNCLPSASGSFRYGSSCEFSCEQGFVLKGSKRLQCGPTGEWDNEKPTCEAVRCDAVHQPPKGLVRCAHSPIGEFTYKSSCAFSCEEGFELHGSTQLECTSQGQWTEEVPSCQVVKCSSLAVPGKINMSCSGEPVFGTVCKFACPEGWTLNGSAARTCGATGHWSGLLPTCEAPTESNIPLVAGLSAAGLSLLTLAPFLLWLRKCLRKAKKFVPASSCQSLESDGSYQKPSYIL

CC(=O)OC[C@H]1O[C@@](COC(C)=O)(O[C@H]2O[C@H](COC(C)=O)[C@@H](OC(C)=O)[C@H](OC(C)=O)[C@H]2OC(C)=O)[C@@H](OC(C)=O)[C@@H]1OC(C)=O
inactive: all assays above

O=C(NS(=O)(=O)/C=C/c1ccccc1)c1ccc(F)cc1Cl
active: [6] 20 µM
not listed: [15]
inactive: all other assays above

COc1ccc(-n2nc(C(F)F)cc2-c2ccc(S(C)=O)cc2)cc1 (stereo not drawn)
active: [11] 1.7 µM | [17] 0.342 µM | [20] 2.57 µM
not listed: [15]
inactive: all other assays above

CCCCC(CC)COC(=O)CCCCCCCCC(=O)OCC(CC)CCCC (stereo not drawn)
active: [8] 3.97 µM
not listed: [15] | [17]
inactive: all other assays above

O=P(OC(CCl)CCl)(OC(CCl)CCl)OC(CCl)CCl
not listed: [17]
inactive: all other assays above

O=C1OC(=O)C2C3C=CC(C3)C12 (stereo not drawn)
not listed: [2] | [15]
inactive: all other assays above

O=C(OC[C@H]1O[C@@H](OC(=O)c2cc(O)c(O)c(OC(=O)c3cc(O)c(O)c(O)c3)c2)[C@H](OC(=O)c2cc(O)c(O)c(OC(=O)c3cc(O)c(O)c(O)c3)c2)[C@@H](OC(=O)c2cc(O)c(O)c(OC(=O)c3cc(O)c(O)c(O)c3)c2)[C@@H]1OC(=O)c1cc(O)c(O)c(OC(=O)c2cc(O)c(O)c(O)c2)c1)c1cc(O)c(O)c(OC(=O)c2cc(O)c(O)c(O)c2)c1
inactive: [4] | [8] | [11] | [12] | [13] | [15] | [18] | [20]
active: [1] 6.1 µM | [3] 4.98 µM | [5] 6.1 µM | [6] 2.92 µM | [7] 3.09 µM | [9] 6.1 µM | [10] 1.08 µM | [14] 10 µM | [16] 11 µM

Cn1c(=O)cc(Oc2ccc(F)cc2F)c2cnc(NCC(C)(C)O)nc21
active: [12] 3.35 µM | [16] 3.88 µM | [19] 0.58 µM | [20] 5.06 µM
not listed: [13] | [15] | [17]
inactive: all other assays above

COCCOc1cc2cc(C(=O)NC3CCN(C(C)C)CC3)n(CC(=O)Nc3ccc(Cl)cn3)c2cn1
not listed: [13]
inactive: all other assays above

CC(C)CCCCCCOC(=O)c1ccc(C(=O)OCCCCCCC(C)C)c(C(=O)OCCCCCCC(C)C)c1
not listed: [13] | [15]
inactive: all other assays above

O=c1n(CC2CO2)c(=O)n(CC2CO2)c(=O)n1CC1CO1 (stereo not drawn)
active: [1] 22 µM | [9] 20 µM | [11] 16.3 µM | [12] 20 µM | [13] 10.8 µM | [14] 12.2 µM | [16] 19.5 µM | [18] 20 µM
not listed: [2]
inactive: all other assays above

CCCCCCc1ccc(O)cc1O
active: [1] 30.7 µM | [2] 31.3 µM | [5] 30.3 µM | [6] 32.7 µM | [7] 29.7 µM | [8] 26.2 µM | [9] 34.1 µM | [10] 31.6 µM | [11] 27.6 µM | [12] 31.8 µM | [14] 28.5 µM | [15] 26.6 µM | [16] 30.2 µM | [17] 1.38 µM | [20] 32.6 µM
inactive: [19]

CC(C)c1cccc(C(C)C)c1N1C(=O)c2ccc(O)cc2C1=O
inactive: [8] | [13] | [15] | [17] | [19] | [20]
active: [1] 22 µM | [3] 26 µM | [4] 29.1 µM | [5] 30.9 µM | [6] 29.2 µM | [7] 29.4 µM | [9] 23.2 µM | [10] 36.7 µM | [11] 8.13 µM | [12] 18.9 µM | [14] 17.4 µM | [16] 34.8 µM | [18] 9.36 µM
